Legend:
Format in all cases: functional
Plasmodium falciparum [1] = assay: GSK_TCMDC: Inhibition of Plasmodium falciparum 3D7 in whole red blood cells, using parasite LDH activity as an index of growth. Test compounds present at 2uM
Plasmodium falciparum [2] = assay: GSK_TCMDC: Inhibition of Plasmodium falciparum Dd2 in whole red blood cells, using parasite LDH activity as an index of growth. Test compounds present at 2uM
HepG2 = assay: GSK_TCMDC: Percent inhibition of human HepG2 cell line. Test compounds present at 10uM.

Compound | Inhibition (Plasmodium falciparum [1]) [%] | Inhibition (Plasmodium falciparum [2]) [%] | Inhibition (HepG2) [%]
COCn1ncc2cc(-c3cccc(NC(=O)c4csc(NC(C)=O)n4)c3)ccc21 | 89 | 68 | 0
Cc1cccc2nc(-c3ccc(-c4ccc(NC(=O)NCc5cccc(F)c5)cc4)cc3)[nH]c12 | 97 | 12 | 46
CN1CCC(Oc2cc(CN3CC[C@H](NC(=O)c4ccc(Cl)c(Cl)c4)C3)ccc2I)C1.O=C(O)C(F)(F)F (stereo partly drawn) | 97 | 24 | 68
CCOC(=O)C1=C(C)N=c2sc(=Cc3ccccc3O)c(=O)n2C1c1ccc(OC)c2ccccc12 (stereo not drawn) | 97 | 38 | 0
Cc1ccc(CNC(=O)[C@H](Cc2ccccc2)Nc2cc(C)nc(NCC3CCCCC3)n2)cc1.O=C(O)C(F)(F)F | 100 | 89 | 0
O=C(CC1CCCC1)Nc1ccc2c(c1)CCC2 | 93 | 0 | 0
CCN(CC)CCN(Cc1ccc(-c2ccc(C(F)(F)F)cc2)cc1)C(=O)Cn1cc(Cc2cnn(C)c2)c(=O)nc1/C=C/c1ccc(F)cc1.O=C(O)C(O)C(O)C(=O)O | 96 | 91 | 6
Cc1cccc(-c2nn(-c3ccccc3)cc2C(=O)Nc2nnc(C)o2)c1 | 84 | 63 | 38
Cc1cccc2nc(-c3cccc(-c4cccc(C(=O)N5CCCCC5CN5CCC(O)C5)c4)c3)[nH]c12 (stereo not drawn) | 89 | 71 | 19
COc1ccc(NC(=O)N2CCc3ccc(OCCN(C(C)C)C(C)C)cc32)cc1C(F)(F)F.O=C(O)C(F)(F)F | 90 | 6 | 0
CC(C)C[C@H](NC(=O)c1cc2ccccc2s1)C(=O)N[C@H]1CCN(Cc2ccc(OCCN3CCNCC3)c3ccccc23)C1.O=C(O)C(F)(F)F | 100 | 96 | 43
COC(=O)Cn1c(C2CCN(CC3CCN(C(=O)/C=C/c4ccc(Cl)c(Cl)c4)CC3)CC2)nc2ccccc21 | 86 | 2 | 19
CCNC(=O)c1ccc(-n2nc(C)cc2-c2ccccc2)cc1 | 89 | 54 | 11
COc1ccc2nc3cc(Cl)ccc3c(NCCN3CCN(C)CC3)c2c1.Cl | 100 | 99 | 29
S=C(NN=Cc1ccccn1)NC1CC2C=CC1C2 (stereo not drawn) | 99 | 96 | 51
O=C(Nc1cccc(CN2CCCN(Cc3ccc(O)cc3)CC2)c1)c1cc2ccccc2o1.O=C(O)C(F)(F)F | 95 | 62 | 10
CN1CCN(c2cccc(Nc3nccc(NCC(O)c4ccccc4)n3)c2)CC1 (stereo not drawn) | 100 | 4 | 30
CCOc1cc(CC)ccc1C1CCN(CCCCNC(=O)c2ccc(NC(=O)c3ccc(Cl)cc3)cc2)CC1.Cl | 100 | 58 | 11
O=C(/C=C/C=C/c1ccccc1)NCCCCCN1CCC(c2c[nH]c3ccccc23)CC1 | 85 | 7 | 28
Cl.Fc1ccc2ncc(Cl)c(CCN3CCC(NCc4cc5c(cn4)OCCO5)CC3)c2c1 | 93 | 20 | 24
CCN1CCC(N(Cc2ccc(-c3ccc(C(F)(F)F)cc3)cc2)C(=O)Cn2c(CCc3cccc(F)c3F)cc(=O)c3ccccc32)CC1.O=C(O)C(O)C(O)C(=O)O | 94 | 94 | 100

Compound | Inhibition (Plasmodium falciparum [1]) [%] | Inhibition (Plasmodium falciparum [2]) [%] | Inhibition (HepG2) [%]
Cc1ccc(NC(=O)c2ccc(CN3CCCN(CC4CCCCC4)CC3)cc2)cc1F.O=C(O)C(F)(F)F | 92 | 61 | 51
Cc1cccc2nc(-c3cccc(-c4ccc(NC(=O)CS(C)(=O)=O)cc4)c3)[nH]c12 | 85 | 8 | 3
CC(C)C[C@H](NC(=O)c1cc2ccccc2s1)C(=O)N[C@H]1CCN(Cc2ccc(I)c(OC3CCN(C)C3)c2)C1.O=C(O)C(F)(F)F (stereo partly drawn) | 100 | 95 | 99
CCOc1cc(C(=O)Nc2cccnc2)ccc1-c1nc2cc(Cl)c(Cl)cc2[nH]1 | 100 | 70 | 9
O=C(Nc1cccc(OC2CCN(Cc3ccc(F)cc3)CC2)c1)c1ccc(C(F)(F)F)cc1.O=C(O)C(F)(F)F | 94 | 6 | 28
CC1(C)N=C(N)N=C(N)N1OCc1ccc2c(c1)OCO2 | 93 | 86 | 66
COc1cccc(-c2csc(C(=O)NC3CCCCN(Cc4ccc(C(C)(C)C)cc4)C3)c2)c1.O=C(O)C(F)(F)F (stereo not drawn) | 97 | 66 | 9
COc1ccc(NC(=O)C2c3ccccc3C(=O)N(C3CCCC3)C2c2cccs2)cc1 (stereo not drawn) | 93 | 75 | 0
CC(C)(C)c1ccc(CN2CCCCC(NC(=O)c3cc(-c4ccccc4Cl)cs3)C2)cc1.O=C(O)C(F)(F)F (stereo not drawn) | 100 | 98 | 3
CCOC(=O)c1ccc(NC(=O)Nc2cccc(-c3ccc(-c4nc5ccccc5[nH]4)cc3)c2)cc1 | 100 | 86 | 54
CCOc1ccc2c(c1)N(C(=O)C=Cc1ccccc1)C(C)(C)c1ssc(=S)c1-2 | 83 | 77 | 3
O=C(C1CC1)N1c2ccccc2CCc2ccccc21 | 98 | 57 | 40
O=C(Nc1ccc(OC(F)(F)F)cc1)Nc1ccc([N+](=O)[O-])cc1 | 100 | 100 | 41
COc1ccc(-c2ccc(NC(=O)c3cccc(C#N)c3)cc2)cc1CN1CCNCC1.O=C(O)C(F)(F)F | 100 | 47 | 30
COc1cc2nc(N(C)Cc3cccc(I)c3)nc(N)c2cc1OC | 100 | 88 | 7
COc1ccc(CCNCCCCCNCCc2ccc(Cl)cc2)cc1OC.Cl | 100 | 0 | 32
Cc1cc(=NN=Cc2ccc(Cl)cc2)c2cc(F)ccc2[nH]1 | 100 | 98 | 6
Cc1cccc2nc(-c3ccc(-c4ccc(NC(=O)C(C)CN(C)C)cc4)s3)[nH]c12 (stereo not drawn) | 100 | 98 | 23
NC(=O)c1cc2nc(Nc3ccc(F)cc3)nc(NC3CCC3)c2[nH]1.O=CO | 100 | 100 | 0
NC(=O)c1ccccc1OCC(=O)Nc1cccc(-c2ccc(-c3nc4cc(C(F)(F)F)ccc4[nH]3)cc2)c1 | 92 | 17 | 58
Cc1cc(NC(=O)c2cccs2)ccc1OC1CCN(Cc2ccccc2)CC1.O=C(O)C(F)(F)F | 95 | 91 | 10

Compound | Inhibition (Plasmodium falciparum [1]) [%] | Inhibition (Plasmodium falciparum [2]) [%] | Inhibition (HepG2) [%]
CC1(C)N=C(N)N=C(N)N1c1cc(Cl)c(Cl)c(Cl)c1.CCS(=O)(=O)O | 93 | 31 | 68
COc1ccc(C(=O)Nc2ccc(-c3ccc([N+](=O)[O-])cc3)cc2)cc1CCCN(C)C.Cl | 98 | 9 | 20
Br.CCCC1N=C(N)N=C(N)N1c1cccc([N+](=O)[O-])c1 (stereo not drawn) | 96 | 1 | 0
CCOc1cc(Cl)c(C(C)NC(=O)c2ccccc2)cc1OCC (stereo not drawn) | 91 | 49 | 0
Cc1cccc2nc(-c3ccc(-c4cccc(CN5CCN(c6ccncc6)CC5)c4)s3)[nH]c12.O=C(O)C(F)(F)F | 100 | 99 | 48
CNC(=O)c1ccccc1Nc1nc(Nc2ccc(CCN3CCN(C)CC3)cc2)ncc1Cl.Cl | 97 | 98 | 76
Cc1ccc(O)c(C(=O)c2cnc3c(c2)c(-c2ccc(F)cc2)c(C#N)c(=O)n3C)c1 | 93 | 56 | 17
COc1ccc(NC(=O)Nc2ccc(-c3ccccc3)cc2Cl)cc1N1CCN(C)CC1 | 90 | 30 | 40
CN1CCN(CCCN(Cc2ccc(-c3ccc(CNC4CCCC4)cc3)cc2)C(=O)CCC2CCCC2)CC1.O=C(O)C(F)(F)F | 98 | 96 | 92
O=C(Nc1cccc(F)c1)N1CCC(NS(=O)(=O)c2ccc(Br)cc2)CC1 | 93 | 23 | 4
CCc1cc2c(cc1OCCN(C)C)N(C(=O)Nc1ccc(-c3ccncc3)c(Cl)c1)CC2 | 95 | 7 | 18
Cc1ccc(C2=NNC3(S2)C(=O)N(C)c2ccccc23)cc1 (stereo not drawn) | 82 | 12 | 36
Cl.c1ccc2ncc(CNCCCCCCCCNCc3cnc4ccccc4c3)cc2c1 | 88 | 4 | 8
COc1ccc(CC2(c3ccc(F)cc3)N=C(N)N(CCCc3ccccc3)C2=O)cc1.O=C(O)C(F)(F)F (stereo not drawn) | 99 | 97 | 38
OCCn1c(CNCCCNc2nc3ccccc3[nH]2)cc2c(Cl)cc(Cl)cc21 | 95 | 0 | 29
CC(=O)Nc1nc(C(=O)Nc2ccc(-c3cccc(-c4nc5cccc(C)c5[nH]4)c3)cc2)cs1 | 100 | 73 | 100
O=C(/C=C/c1ccc(Cl)c(Cl)c1)N1CCC(CN2CCC(c3c[nH]c4cnccc34)CC2)CC1 | 100 | 100 | 39
CCNC[C@H]1CCCN1CCOc1ccc(-n2cnc3cc(-c4ccc(Cl)cc4)sc3c2=O)cc1OC.O=C(O)C(F)(F)F | 97 | 39 | 53
CN1CC[C@@H](Oc2cc(CNC(=O)c3ccc(-c4ccc(Cl)cc4)s3)ccc2C(F)(F)F)C1.Cl | 93 | 64 | 40

Source: ChEMBL document CHEMBL1157539, “Thousands of chemical starting points for antimalarial lead identification” (Nature, 2010)
